Sfp PPTase inh = qHTS Assay for Inhibitors of Bacillus subtilis Sfp phosphopantetheinyl transferase (PPTase); 4'-phosphopantetheinyl transferase ffp (Bacillus subtilis), Q9F4F7; Biochemical Sfp PPTase activity, qHTS; Potency, µM, actives largely listed as inhibitors; hit rate 3.5% among 310,000; AID 1490, 2009;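 note: the enzyme is Sfp with the accession as filed and its product quenches rhodamine fluorescence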
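Fluorescence-quenching assay: 15 nM Sfp-PPTase preincubated 15 min at room temperature with compound, then 5 uM rhodamine-CoA and 12.5 uM BHQ-2-labelled YbbR peptide added. Fluorescence (ex 525/em 598 nm) read at start and after 30 min; difference gives rate.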
PLK1 PBD block = qHTS for Inhibitors of PLK1-PDB (polo-like kinase 1 - polo-box domain): Primary Screen; Serine/threonine-protein kinase PLK1 (Homo sapiens), P53350; AID 720504, 2013; Plk1 PBD binding of FITC phosphopeptide, fluorescence polarization; Potency, µM, hits mostly inhibitors; hit rate 2.8% among 360,000; note: series mostly up to about 57 µM; nearly all actives have a fitted effect of over 65% in size
Target sequence (P53350 whole entry, looked up, the tested form may be a part): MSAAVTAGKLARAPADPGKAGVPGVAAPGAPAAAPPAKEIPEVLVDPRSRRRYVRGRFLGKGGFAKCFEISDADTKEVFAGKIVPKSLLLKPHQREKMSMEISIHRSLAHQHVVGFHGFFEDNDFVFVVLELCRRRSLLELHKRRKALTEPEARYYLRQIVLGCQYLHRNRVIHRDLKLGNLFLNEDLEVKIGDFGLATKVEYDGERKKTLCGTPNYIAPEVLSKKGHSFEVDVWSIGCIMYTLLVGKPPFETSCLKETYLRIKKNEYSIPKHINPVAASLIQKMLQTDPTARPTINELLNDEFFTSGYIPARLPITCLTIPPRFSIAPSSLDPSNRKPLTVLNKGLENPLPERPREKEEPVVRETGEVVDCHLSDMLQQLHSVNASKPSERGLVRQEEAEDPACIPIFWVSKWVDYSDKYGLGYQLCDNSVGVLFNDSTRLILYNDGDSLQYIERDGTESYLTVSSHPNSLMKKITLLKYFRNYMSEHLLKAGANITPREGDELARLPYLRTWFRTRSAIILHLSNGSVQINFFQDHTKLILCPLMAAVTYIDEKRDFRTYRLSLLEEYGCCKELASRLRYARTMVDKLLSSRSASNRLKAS
Gal4-VP16 FLuc = VP16 counterscreen qHTS for inhibitors of ROR gamma transcriptional activity; Drosophila S2 Gal4-VP16 UAS-luciferase, luminescence, 20 h; Potency, µM (doses to about 53.6 µM), hits mostly inhibitors; hit rate 3.5% among 310,000;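 note: Gal4-VP16 expression switched on by copper sulfate through the metallothionein promoter; nearly all actives have a fitted effect of over 50% in size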
ALDH1A1 inh = qHTS Assay for Inhibitors of Aldehyde Dehydrogenase 1 (ALDH1A1). Aldehyde dehydrogenase 1A1 (Homo sapiens), P00352. Purified ALDH1A1, NADH fluorescence, propionaldehyde substrate. Potency, µM (top dose mostly 75.3 µM), usual class: inhibitors. hit rate 7.3% among 220,000. AID 1030, 2008; active = well fitted inhibition curve with a large enough effect, not every such curve was filed as active; inconclusive = small, poorly fitted or top-dose-only effect, or another doubt; inactive = no such curve, though single readings can be large or run the other way
RORgamma inh = qHTS for inhibitors of ROR gamma transcriptional activity; Nuclear receptor ROR-gamma (Mus musculus), P51450; hit rate 5.4% among 310,000; AID 2551, 2010; Drosophila S2 Gal4-RORgamma UAS-luciferase reporter, 20 h; Potency, µM (doses to about 53.6 µM), actives largely listed as inhibitors; note: nearly all actives have a fitted effect of over 60% in size
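In this cell-based reporter format, copper sulfate (700 uM final) drives Gal4–ROR gamma fusion expression from a metallothionein promoter in Drosophila Schneider cells; compounds preincubated 1 hr, reporter read after 20 hr at ambient temperature.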
A number is an active result; i = inactive; ? = inconclusive; nt = no result shown; [ ] = another dose, or the depositor's remark. Sampled rows, rich in hits. Any-hit rate of the full collection: about 12%. Unless noted, calls come from the whole dose curve; as a rule, active = well fitted curve in the direction sought with a large enough effect; inconclusive = small, poorly fitted or top-dose-only effect, or another doubt; inactive = no such curve, though single readings can be large; an effect the other way counts as inactive or inconclusive.

SMILES	Sfp PPTase inh	PLK1 PBD block	Gal4-VP16 FLuc	ALDH1A1 inh	RORgamma inh
C[C@@H]1CCCCO[C@@H](CN(C)S(=O)(=O)c2ccc(Cl)cc2)[C@@H](C)CN([C@H](C)CO)C(=O)c2cc(N(C)C)ccc2O1	nt	i	nt	nt	nt
Cc1csc(NC(=O)CSc2nc3ccccc3s2)n1	i	i	i	i	i
CC(=O)C1=CCC(c2cccs2)N(S(=O)(=O)c2ccc(C)cc2)C1 (centres undefined)	nt	i	nt	nt	nt
COc1cc(C=C2C(=O)c3ccccc3C2=O)cc(OC)c1	i	1.1µM	i	nt	i
S=c1[nH]nc(-c2ccc3ccccc3n2)n1Cc1ccccc1	i	i	5.6µM	i	2.2µM
CC1(Oc2ccc(-n3ccnc3)cc2)CCN(Cc2cccn2-c2nccs2)C1 (centres undefined)	nt	i	nt	nt	nt
O=C(Nc1cc(S(=O)(=O)N2CCOCC2)ccc1N1CCCC1)c1ccc(Cl)cc1	nt	7.5µM	nt	nt	nt
O=c1cnc2cnc(Oc3ccccc3)nc2n1CCc1ccccc1	i	nt	i	?	i
O=C1C([N+](=O)[O-])=C(O)c2cccc3cccc1c23	8.9µM	nt	18µM	nt	?
Cc1cc(Cl)ccc1NC(=S)NCc1ccco1	i	i	10µM	i	?
NNc1nc(-c2ccccc2)cc(-c2ccc(Br)cc2)n1	i	i	?	nt	18µM
COCCn1c(N)c(N(Cc2ccccc2)C(=O)c2ccc(-c3ccc(Cl)cc3)o2)c(=O)[nH]c1=O	nt	i	nt	nt	nt
COc1ccc(C(=O)NC(=S)NNC(=O)c2cnccn2)cc1	i	i	i	18µM	i
N/C(=N\OC(=O)c1ccccc1)c1ccccn1	i	i	?	i	1.6µM
CC(C)OC(=O)N(C)C[C@@H]1OCc2cnnn2CCCC(=O)N([C@@H](C)CO)C[C@H]1C	nt	i	nt	nt	nt
OCCn1nc2c3ccccc3nc-2n(-c2ccccc2)c1=S	50µM	?	i	?	i
O=C(NCc1ccc(F)cc1)c1cc(C2CCCN(S(=O)(=O)c3ccccc3)C2)on1 (centres undefined)	nt	i	nt	nt	nt
Nn1cnnc1SC1CCCCC1NS(=O)(=O)c1ccccc1 (centres undefined)	i	i	8.9µM	10µM	i
Cc1ccc(-n2cccc2/C=C2/C(=N)N3C(=NC2=O)SN=C3S(C)(=O)=O)cc1Cl	89.1µM	26.7µM	i	17.8µM	i
COc1cccc(N2CCN(c3ncnc4c3[nH]c3ccc(F)cc34)CC2C)c1 (centres undefined)	i	i	7.1µM	i	?
CCOC(=O)C1CSc2[nH]c(=O)sc2C1c1ccccc1 (centres undefined)	39.8µM	i	i	28.2µM	i
O=c1cc(CSc2nc(NCc3ccccc3)c3ccccc3n2)nc2ccc(Cl)cn12	i	i	i	i	4.47µM
Cc1ccc(C(=O)NC(=S)NCCCN2CCOCC2)cc1	i	i	i	i	18µM
CC(=O)C1=CCC(c2ccccc2)N(S(=O)(=O)c2ccc(Cl)cc2)C1 (centres undefined)	nt	i	nt	nt	nt
CCCC(=O)Nc1nc(C)c(-c2csc(Nc3cc(OC)ccc3OC)n2)s1	i	i	i	?	?
SMILES	Sfp PPTase inh	PLK1 PBD block	Gal4-VP16 FLuc	ALDH1A1 inh	RORgamma inh
COc1cc(CNc2ncnc3c2ncn3[C@H]2CN(Cc3ccncc3)C[C@@H](CO)O2)cc(OC)c1OC	nt	i	nt	nt	nt
CN(C)/C=N/c1nc2ncc(-c3ccc(Cl)cc3)c(/N=C/N(C)C)n2n1	i	27µM	i	?	i
COc1ccc(C(=O)c2c(C)oc3ccc(O)c(CN4CCOCC4)c23)cc1	56.2µM	i	i	i	i
CCCCn1cnc2c(oc3nc4c(cc32)CCCC4)c1=O	i	i	?	1.26µM	10µM
CC1(C)CC(=O)C/C(=N/Nc2nc3ccccc3s2)C1	i	i	i	?	8.9µM
Cc1nn(Cc2cccc(C(=O)N3N=C(C(F)F)CC3(O)C(F)F)c2)c(C)c1[N+](=O)[O-] (centres undefined)	i	i	i	?	?
Cc1cccc(NCC(=O)N/N=C\c2ccc[nH]2)c1	i	i	?	nt	8.91µM
Cc1cc(C)c(OCCCn2ccnc2)c(C)c1	i	i	?	nt	13µM
Cc1cc(CNC[C@H]2O[C@@H](n3ccc(=O)[nH]c3=O)[C@H](O)[C@@H]2O)no1	nt	i	nt	nt	nt
C#CCNC(=O)C[C@@H]1C[C@@]2(C(=O)OCC)CCCC=C2N(CCCCCCCC)C1=O	nt	i	nt	nt	nt
CC(C)c1cn(CC[C@@H]2CC[C@@H](NC(=O)C3CCCCC3)[C@@H](CO)O2)nn1	nt	i	nt	nt	nt
Cc1csc(-c2nc3ccccc3n2C(C(=O)Nc2c(C)cccc2C)C2CC2)c1 (centres undefined)	nt	i	nt	nt	nt
CC(C)(C)c1ccc(C(=O)Nn2c(CCC(=O)O)ccc2-c2cccs2)cc1	56µM	i	?	?	i
